# Positions count from the first letter of the chain named.
# Experiments:
# Assay in all cases: yeast three-hybrid, YBZ-1, SC-Leu-His + 0.5 mM 3-AT, 4 days
# Conditions in all cases: tags: N-Gal4 AD-HA kept; label: inside an RPR1-promoter hybrid RNA with tandem MS2 sites; ssRNA
# PUM1 PUF domain R5-KGR = PUM1 PUF domain R5-KGR (Homo sapiens, UniProt Q14671 828-1176, C1007K;R1008G;Q1011R)
# How it was run: (§1)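 The interaction score is the log change in variant frequency from input to selection. Scores were computed in log2 with a pseudocount of 1 for absent variants, using Illumina sequencing of PCR-amplified repeat regions. The input came from four days on SC-Leu and the selection from four days on SC-Leu-His + 0.5 mM 3-AT. The cells were strain YBZ-1 (LexA–MS2 coat fusion, HIS3 reporter) co-expressing Pumilio-1 PUF domain libraries and matching RNA elements from a centromeric plasmid.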
# PUM1 PUF domain R5-PRA = PUM1 PUF domain R5-PRA (Homo sapiens, UniProt Q14671 828-1176, C1007P;Q1011A)
# How it was run: as §1
# PUM1 PUF domain R4-DWE = PUM1 PUF domain R4-DWE (Homo sapiens, UniProt Q14671 828-1176, N971D;H972W;Q975E)
# How it was run: as §1
# PUM1 PUF domain R3-RDS = PUM1 PUF domain R3-RDS (Homo sapiens, UniProt Q14671 828-1176, C935R;R936D;Q939S)
# How it was run: as §1
# PUM1 PUF domain R3-LYA = PUM1 PUF domain R3-LYA (Homo sapiens, UniProt Q14671 828-1176, C935L;R936Y;Q939A)
# How it was run: as §1
# PUM1 PUF domain R8-QWS = PUM1 PUF domain R8-QWS (Homo sapiens, UniProt Q14671 828-1176, N1122Q;Y1123W;Q1126S)
# How it was run: as §1
# PUM1 PUF domain R4-WAG = PUM1 PUF domain R4-WAG (Homo sapiens, UniProt Q14671 828-1176, N971W;H972A;Q975G)
# How it was run: as §1
# PUM1 PUF domain R8-HWL = PUM1 PUF domain R8-HWL (Homo sapiens, UniProt Q14671 828-1176, N1122H;Y1123W;Q1126L)
# How it was run: as §1
# PUM1 PUF domain R3-CNY = PUM1 PUF domain R3-CNY (Homo sapiens, UniProt Q14671 828-1176, R936N;Q939Y)
# How it was run: as §1
# PUM1 PUF domain R6-SFQ = target: T1, PUM1 PUF domain R6-SFQ (Homo sapiens, UniProt Q14671 828-1176, N1043S;Y1044F)
# T1 sequence: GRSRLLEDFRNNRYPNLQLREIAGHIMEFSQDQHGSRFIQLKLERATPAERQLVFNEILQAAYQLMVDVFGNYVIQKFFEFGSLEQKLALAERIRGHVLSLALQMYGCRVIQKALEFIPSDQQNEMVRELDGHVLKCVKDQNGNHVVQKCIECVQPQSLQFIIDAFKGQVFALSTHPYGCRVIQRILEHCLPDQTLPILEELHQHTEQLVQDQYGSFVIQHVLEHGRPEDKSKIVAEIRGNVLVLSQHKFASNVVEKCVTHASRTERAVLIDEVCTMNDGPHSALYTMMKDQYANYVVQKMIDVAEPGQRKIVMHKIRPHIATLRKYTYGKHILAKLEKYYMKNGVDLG
# How it was run: as §1
# PUM1 PUF domain R6-HFG = target: T2, PUM1 PUF domain R6-HFG (Homo sapiens, UniProt Q14671 828-1176, N1043H;Y1044F;Q1047G)
# T2 sequence: T1 sequence with S216H, Q220G
# How it was run: as §1
# PUM1 PUF domain R8-VHR = PUM1 PUF domain R8-VHR (Homo sapiens, UniProt Q14671 828-1176, N1122V;Y1123H;Q1126R)
# How it was run: as §1
sequence,measurement,setting,value
GGCUAGAACUAGUGGAUCCCCCGGCGCCCGGCGGCUCGAGCCCGGGUAAGUGUCAAUAGUCUGCAUGCCGCCGGGCGCCAUGCCUGCAGGUCGACUCUAGAAAACAUG,binding signal,PUM1 PUF domain R5-KGR,4.53 log2 enrichment (interaction score)
GGCUAGAACUAGUGGAUCCCCCGGCGCCCGGCGGCUCGAGCCCGGGUAAGUGUGAAUAGUCUGCAUGCCGCCGGGCGCCAUGCCUGCAGGUCGACUCUAGAAAACAUG,binding signal,PUM1 PUF domain R5-PRA,1.9 log2 enrichment (interaction score)
GGCUAGAACUAGUGGAUCCCCCGGCGCCCGGCGGCUCGAGCCCGGGUAAGUGUAGAUAGUCUGCAUGCCGCCGGGCGCCAUGCCUGCAGGUCGACUCUAGAAAACAUG,binding signal,PUM1 PUF domain R4-DWE,4.93 log2 enrichment (interaction score)
GGCUAGAACUAGUGGAUCCCCCGGCGCCCGGCGGCUCGAGCCCGGGUAAGUGUAAUUAGUCUGCAUGCCGCCGGGCGCCAUGCCUGCAGGUCGACUCUAGAAAACAUG,binding signal,PUM1 PUF domain R3-RDS,2.88 log2 enrichment (interaction score)
same,binding signal,PUM1 PUF domain R3-LYA,4.81 log2 enrichment (interaction score)
GGCUAGAACUAGUGGAUCCCCCGGCGCCCGGCGGCUCGAGCCCGGGUAAGUGUAAAUAGUCUGCAUGCCGCCGGGCGCCAUGCCUGCAGGUCGACUCUAGAAAACAUG,binding signal,PUM1 PUF domain R8-QWS,4.13 log2 enrichment (interaction score)
same,binding signal,PUM1 PUF domain R4-WAG,2.25 log2 enrichment (interaction score)
same,binding signal,PUM1 PUF domain R8-HWL,3.96 log2 enrichment (interaction score)
same,binding signal,PUM1 PUF domain R3-CNY,3.55 log2 enrichment (interaction score)
same,binding signal,PUM1 PUF domain R6-SFQ,2.98 log2 enrichment (interaction score)
same,binding signal,PUM1 PUF domain R6-HFG,5.43 log2 enrichment (interaction score)
same,binding signal,PUM1 PUF domain R5-PRA,4.36 log2 enrichment (interaction score)
same,binding signal,PUM1 PUF domain R8-VHR,3.13 log2 enrichment (interaction score)
same,binding signal,PUM1 PUF domain R3-LYA,2.44 log2 enrichment (interaction score)
GGCUAGAACUAGUGGAUCCCCCGGCGCCCGGCGGCUCGAGCCCGGGUAAGUGUUAAUAGUCUGCAUGCCGCCGGGCGCCAUGCCUGCAGGUCGACUCUAGAAAACAUG,binding signal,PUM1 PUF domain R5-PRA,2.94 log2 enrichment (interaction score)
